Hit rate of the full screen: of about 39,000 compounds, about 3,300 (8.5%) were called active. The full list was thinned out, with actives kept by preference.
Tested on: HepG2
Assay: cytotoxicity call (relative viability < 0.9)
Conditions: 10 µM

Compound	cytotoxicity call
C=CN1CCCC1=O	inactive
C[C@@H]1CN([C@H](C)CO)C(=O)c2cc(NS(=O)(=O)c3ccc(Cl)cc3)ccc2O[C@@H]1CN(C)Cc1ccc(-c2ccccc2)cc1	active
C[C@H]1CN([C@@H](C)CO)C(=O)c2cc(NC(=O)Nc3ccccc3)ccc2O[C@H]1CN(C)C(=O)Nc1cccc2ccccc12	inactive
C[C@H](CO)N1C[C@H](C)[C@H](CN(C)S(=O)(=O)c2cccs2)OCCCC[C@H](C)Oc2ccc(NC(=O)Cc3ccccc3)cc2C1=O	inactive
C[C@@H]1CN([C@H](C)CO)C(=O)c2cc(NC(=O)NC3CCCCC3)ccc2O[C@@H]1CN(C)Cc1ccc(-c2ccccc2)cc1	active
C[C@@H]1CN([C@H](C)CO)S(=O)(=O)c2ccc(C#CC3CC3)cc2O[C@H]1CN(C)Cc1ccc(F)cc1	active
COc1ccc(S(=O)(=O)Nc2ccc3c(c2)C(=O)N([C@@H](C)CO)C[C@H](C)[C@@H](CN(C)C(=O)Nc2cccc4ccccc24)OCCCC[C@@H](C)O3)cc1	inactive
O=C1O[C@@H](c2ccccc2)[C@@H](c2ccccc2)N2[C@@H](c3ccc(OCCO)cc3)[C@]3(C(=O)Nc4ccc(C#CC5=CCCCC5)cc43)[C@@H](C(=O)NC[C@H](O)c3ccccc3)[C@H]12	active
CO[C@@]12[C@H](COC(N)=O)C3=C(C(=O)C(C)=C(N)C3=O)N1C[C@@H]1N[C@@H]12	inactive
Cc1ccc(S(=O)(=O)Nc2ccc3c(c2)C(=O)N([C@@H](C)CO)C[C@@H](C)[C@@H](CN(C)C(=O)Nc2ccc(C(F)(F)F)cc2)OCCCC[C@H](C)O3)cc1	inactive
COC(=O)C1=C(C)NC(C)=C(C(=O)OCC(C)C)C1c1ccccc1[N+](=O)[O-] (stereo not drawn)	inactive
CO[C@@H](CN(C)C(=O)c1ccc2c(c1)OCO2)[C@H](C)CN([C@@H](C)CO)S(=O)(=O)c1ccc(F)cc1	inactive
C[C@H](CO)N1C[C@H](C)[C@@H](CN(C)C(=O)NC2CCCCC2)Oc2cc(-c3cccnc3)ccc2S1(=O)=O	inactive
Cc1noc(C)c1S(=O)(=O)Nc1ccc2c(c1)C(=O)N([C@H](C)CO)C[C@@H](C)[C@H](CN(C)C)OCCCC[C@@H](C)O2	inactive
Cc1noc(C)c1NC(=O)N(C)C[C@@H]1Oc2c(NC(=O)C3CC3)cccc2C(=O)N([C@H](C)CO)C[C@H]1C	inactive
O=C(C[C@H]1C[C@@H]2c3cc(NC(=O)NC4CCCC4)ccc3O[C@@H]2[C@H](CO)O1)NCc1ccc(Oc2ccccc2)cc1	active
C[C@H](CO)N1C[C@H](C)[C@@H](CN(C)Cc2ccncc2)Oc2ccc(NC(=O)Nc3ccc(C(F)(F)F)cc3)cc2C1=O	inactive
C[C@@H]1CCCCO[C@H](CN(C)CC2CC2)[C@H](C)CN([C@@H](C)CO)C(=O)c2cc(NC(=O)Cc3ccccc3)ccc2O1	inactive

Compound	cytotoxicity call
Cc1noc(C)c1S(=O)(=O)Nc1cccc2c1O[C@H](CN(C)Cc1ccncc1)[C@H](C)CN([C@@H](C)CO)C2=O	inactive
C=CCOC(=O)[C@@H]1[C@H]2C(=O)O[C@H](c3ccccc3)[C@H](c3ccccc3)N2[C@H](c2ccc(OCCOC(=O)[C@@H]3C[C@@H]4C(=O)N5CCC[C@H]5C(=O)N4[C@@H]3c3ccc(O)cc3)cc2)[C@@]12C(=O)Nc1ccccc12	inactive
C[C@@H]1CN([C@H](C)CO)C(=O)c2c(c3ccccc3n2C)-c2ccccc2CO[C@H]1CN(C)C(=O)Nc1cccc(F)c1	inactive
O=C1N[C@@H](Cc2ccccc2)C(=O)N2[C@@H]1C[C@@H](C(=O)NCc1ccc(F)cc1)[C@H]2c1cccc(OCCO)c1	inactive
O=C(CCCCCNC(=O)OCc1ccc(CO[C@H]2C[C@@H](C3CCCCC3)C=C(C(=O)N3CCN(Cc4ccccc4)CC3)O2)cc1)NO	inactive
C[C@H](CO)N1C[C@H](C)[C@H](CN(C)S(=O)(=O)c2cn(C)cn2)Oc2ncc(-c3cccc(C(F)(F)F)c3)cc2C1=O	active
COc1ccccc1C#Cc1ccc2c(c1)O[C@H](CN(C)Cc1ccncc1)[C@@H](C)CN([C@@H](C)CO)S2(=O)=O	active
Cc1noc(C)c1S(=O)(=O)Nc1ccc2c(c1)CC(=O)N([C@@H](C)CO)C[C@@H](C)[C@H](CN(C)S(=O)(=O)c1cccs1)O2	inactive
C[C@H]1CN([C@@H](C)CO)C(=O)Cc2cc(NC(=O)Nc3ccc(C(F)(F)F)cc3)ccc2O[C@H]1CN(C)Cc1ccc2c(c1)OCO2	inactive
CCS(=O)(=O)Nc1ccc2c(c1)C(=O)N(C)C[C@H](OC)[C@H](C)CN(CCC(F)(F)F)[C@@H](C)CO2	inactive
C[C@@H]1CCCCO[C@@H](CN(C)CC2CCCCC2)[C@H](C)CN([C@@H](C)CO)C(=O)c2cc(NC(=O)Nc3ccc4c(c3)OCO4)ccc2O1	inactive
C[C@H](CO)N1C[C@H](C)[C@@H](CN(C)S(C)(=O)=O)Oc2ccc(NS(=O)(=O)c3ccc(Cl)cc3)cc2CC1=O	inactive
Cc1ccc(S[C@]2(C(=O)NC3CC3)CC(=O)N(C3Cc4ccccc4C3)[C@@H]2c2ccc(CO)cc2I)cc1	inactive
CC(=O)n1cc([C@@H]2C=C(C(=O)N3CCN(C)CC3)O[C@H](OCc3ccc(CO)cc3)C2)c2ccccc21	inactive
CCCCCCCCCc1ccc(OCCOCCOCCOCCOCCOCCOCCOCCOCCO)cc1	active
C[C@H](NC(=O)C[C@H]1C[C@H]2c3cc(NC(=O)Nc4ccc(C(F)(F)F)cc4)ccc3O[C@H]2[C@@H](CO)O1)c1ccccc1	inactive
CO[C@H]1CN(C)C(=O)c2ccc(NC(=O)NC(C)C)cc2OC[C@@H](C)N(Cc2ccc(-c3ccccn3)cc2)C[C@H]1C	inactive
